From PubChem BioAssay
An excerpt weighted towards active compounds, which were near 10% of everything screened.
HPGD block – qHTS Assay for Inhibitors of HPGD (15-Hydroxyprostaglandin Dehydrogenase); 15-hydroxyprostaglandin dehydrogenase [NAD(+)] (Homo sapiens), P15428; purified HPGD, NADH fluorescence kinetic, PGE2 substrate; Potency, µM, for inactives: top-dose activity change, negative = inhibition, most hits filed as inhibitors; 150,000 compounds, 4.3% hits; also: potency is read from the fitted curve at half-maximal effect
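20 nM HPGD preincubated 15 min at room temperature with compound in 50 mM Tris-HCl pH 8, 0.01% Tween 20. Started with 1 mM NAD+ and 30 uM prostaglandin E2; NADH fluorescence (360/450 nm) read 5 times over 30-s intervals, last minus first.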
ALDH1A1 inh – qHTS Assay for Inhibitors of Aldehyde Dehydrogenase 1 (ALDH1A1) | Aldehyde dehydrogenase 1A1 (Homo sapiens), P00352 | Purified ALDH1A1, NADH fluorescence, propionaldehyde substrate | Potency, µM (titrated, usually from 75.3 µM), for inactives: at the top dose activity, negative = inhibition, usual class: inhibitors | 220,000 compounds, 7.3% hits | AID 1030, 2008;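 also: potency is read from the fitted curve at half-maximal effect; plate controls were no enzyme wells and a reference inhibitor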
PNC assembly inh – High Content Assay for Compounds that inhibit the Assembly of the Perinucleolar Compartment. PC3M PTB-GFP, PNC prevalence imaging, 16 h; hits give low values. activity change (PNC), negative = inhibition, % at 10 µM. 140,000 compounds, 3.1% hits. AID 2417, 2010;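 active = readout at or below -70, meaning at least 70% loss of cells showing the perinucleolar compartment, a nuclear body marking cancer cells; inconclusive = readout between -30 and a set limit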;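 also: plate controls were DMSO wells for no effect and camptothecin positive control wells for full effect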
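Read-out is percentage of cells bearing a perinucleolar compartment, from automated 20x imaging of fixed, Hoechst-stained PC3M PTB-GFP cells. Cells were seeded 4 h, then exposed 16 h to compound (23 nl of library stock) in duplicate plates.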
12-hLO inh – qHTS Assay for Inhibitors of 12-hLO (12-human lipoxygenase) | Polyunsaturated fatty acid lipoxygenase ALOX12 (Homo sapiens), P18054 | purified 12-hLO, xylenol orange hydroperoxide absorbance | Potency, µM (titrated, usually from 57.1 µM), for inactives: at the highest dose activity change, negative = inhibition, most hits filed as inhibitors | 150,000 compounds, 0.12% hits; active = well fitted inhibition curve with a large enough effect; inconclusive = small, poorly fitted or top-dose-only effect; also: potency is read from the fitted curve at half-maximal effect; nearly all actives have a fitted effect of over 55% in size
Target sequence (P18054 whole entry, looked up): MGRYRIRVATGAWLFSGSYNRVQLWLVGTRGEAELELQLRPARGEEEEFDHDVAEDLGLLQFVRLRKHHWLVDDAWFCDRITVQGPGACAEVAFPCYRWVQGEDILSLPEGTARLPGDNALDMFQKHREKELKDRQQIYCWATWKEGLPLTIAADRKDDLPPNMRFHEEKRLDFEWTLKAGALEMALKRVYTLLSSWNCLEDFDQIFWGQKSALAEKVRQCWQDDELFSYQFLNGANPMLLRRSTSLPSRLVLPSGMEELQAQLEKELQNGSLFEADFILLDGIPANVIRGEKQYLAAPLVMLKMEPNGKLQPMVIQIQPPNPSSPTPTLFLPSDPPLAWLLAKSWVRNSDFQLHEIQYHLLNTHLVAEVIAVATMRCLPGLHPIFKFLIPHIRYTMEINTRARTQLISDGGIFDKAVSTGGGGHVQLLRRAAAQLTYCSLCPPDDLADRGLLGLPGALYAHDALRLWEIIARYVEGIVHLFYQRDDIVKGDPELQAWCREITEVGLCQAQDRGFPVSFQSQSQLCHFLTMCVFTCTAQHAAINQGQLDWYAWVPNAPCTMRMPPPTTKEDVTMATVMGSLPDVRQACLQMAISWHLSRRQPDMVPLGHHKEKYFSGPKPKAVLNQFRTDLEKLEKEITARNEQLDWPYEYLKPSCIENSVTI
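Purified human 12hLO (150 nM), preincubated 15 min with compound, then 40 uM arachidonic acid for 30 min, room temperature, Hepes pH 7.0 with 0.01% Triton X-100. Hydroperoxide detected by ferrous iron/xylenol orange; 573/405 nm absorbance ratio gives reaction progress.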
Lamin A splicing – qHTS Assay for Modulators of Lamin A Splicing; HeLa LMNA splicing GFP/RFP minigene ratio, 48 h; Potency, µM (titrated, usually from 46.1 µM), without a hit: at the top dose ratio change, negative = inhibition, most hits filed as inhibitors; 200,000 compounds, 0.01% hits; AID 1487, 2009; active = well fitted inhibition curve with a large enough effect in the signal ratio, with a control signal flat, not every such curve was filed as active; inconclusive = small, poorly fitted or top-dose-only effect, or effect the other way, or a change in a side signal; the % refers to the signal ratio; also: potency is read from the fitted curve at half-maximal effect
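S3 HeLa stable clones carrying a lamin A-EGFP splicing minigene plus DsRed2 were seeded at 600 cells/well in Opti-MEM with 2% FBS, pin-dosed and incubated 48 h at 37°C. Acumen cytometry (488 nm) gave the GFP/RFP total-intensity ratio.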
Numbers without * were called inactive; ! = a repeat was not active; [ ] = remark or other dose. Unless noted, calls follow the shape of the dose curve; as a rule, active = well fitted inhibition curve with a large enough effect (not every such curve was filed as active); inconclusive = small, poorly fitted or top-dose-only effect, or another doubt; inactive = no such curve, though single readings can be large or run the other way. Unless noted, % is scaled to controls: 0 for no effect and ±100 for the full control effect.

Results for C[C@H](N[C@@H](C)CCc1ccccc1)[C@H](O)c1ccc(O)cc1 ?
12-hLO inh: -2%

What do the screens show for `C[C@@H]1OC(OC2C(OC3CC[C@@]4(C)C5CC=C6C7CC(C)(C)CC[C@@]7(C(=O)O)CCC6(C)C5(C)CCC4[C@]3(C)CO)OCC(O)C2O)C(O)C(O)C1O` (stereo partly specified)?
HPGD block: -5%; ALDH1A1 inh: 5%; 12-hLO inh: 2%; Lamin A splicing: inconclusive

Results for O=C(OC1CCN(CCCl)CC1)C(c1ccccc1)c1ccccc1 ?
HPGD block: -11%; ALDH1A1 inh: 8.9µM*; 12-hLO inh: -6%; Lamin A splicing: inconclusive

Results for CCCCCCCCC(=O)NCc1ccc(O)c(OC)c1 ?
HPGD block: -5%; ALDH1A1 inh: -3%; 12-hLO inh: 0%; Lamin A splicing: inconclusive

Results for Cc1cccnc1-n1c(-c2ccco2)nc2ccccc2c1=O ?
ALDH1A1 inh: 28µM*; PNC assembly inh: 11; 12-hLO inh: -5%; Lamin A splicing: 1%

How did Cc1cccc(CS(=O)(=O)Cc2ccc(C(=O)N3CCC4(CC3)OCCO4)o2)c1 do in these assays?
HPGD block: -3%; ALDH1A1 inh: 25µM*; PNC assembly inh: 10; 12-hLO inh: -2%; Lamin A splicing: -1%

What do the screens show for `O=c1[nH]c(=S)[nH]c(O)c1N=Nc1ccc(SC(F)F)cc1`?
ALDH1A1 inh: 20µM*

How did c1ccc(-c2ccc(C(c3ccccc3)n3ccnc3)cc2)cc1 (stereo unspecified) do in these assays?
HPGD block: inconclusive; ALDH1A1 inh: 22µM*; PNC assembly inh: -28; 12-hLO inh: -16%; Lamin A splicing: inconclusive

Results for O=[N+]([O-])c1cccc(O)c1 ?
HPGD block: -10%; ALDH1A1 inh: inconclusive; 12-hLO inh: -2%

Results for O=C(c1cc2c(s1)CCCC2)N1CCC2(CC1)OCCO2 ?
HPGD block: 25µM*; ALDH1A1 inh: 11µM*; PNC assembly inh: -26; 12-hLO inh: 1%; Lamin A splicing: inconclusive

Results for CCN1C(=O)C(=C/C=C/c2ccco2)C(=O)N(CC)C1=S ?
HPGD block: 11µM*; ALDH1A1 inh: 1.3µM*; PNC assembly inh: -1; 12-hLO inh: -20%; Lamin A splicing: -1%

Results for Cn1cccc1/C=C1\C(=O)NC(=O)N(Cc2ccccc2Cl)C1=O ?
ALDH1A1 inh: -1%

Results for Oc1ccc2c3c1O[C@@H]1c4[nH]c5c(c4C[C@@]4(O)[C@@H](C2)N(CC2CC2)CC[C@]314)C[C@]1(O)[C@@H]2Cc3ccc(O)c4c3[C@@]1(CCN2CC1CC1)[C@H]5O4 ?
12-hLO inh: -4%

How did Fc1ccc(NC2=NCCS2)cc1Cl do in these assays?
HPGD block: 13µM*; ALDH1A1 inh: 7%; PNC assembly inh: 35; 12-hLO inh: 2%; Lamin A splicing: -12%

How did C=CCN1C(=O)NC(=O)/C(=C\c2ccc(-c3ccccc3[N+](=O)[O-])o2)C1=O do in these assays?
ALDH1A1 inh: 22µM*; Lamin A splicing: inconclusive

What do the screens show for `CCCCCC1CC(CC(=O)NC(=S)Nc2ccc([N+](=O)[O-])cc2)C(=O)O1` (stereo unspecified)?
HPGD block: -8%; ALDH1A1 inh: 10µM*; PNC assembly inh: inconclusive; 12-hLO inh: -4%; Lamin A splicing: inconclusive

Results for Cc1ccc(S(=O)(=O)N[C@@H](CCCCN)C(=O)CCl)cc1 ?
HPGD block: inconclusive; ALDH1A1 inh: 8.9µM*; 12-hLO inh: -2%; Lamin A splicing: inconclusive

What do the screens show for `O=c1[nH]c(=S)n(-c2ccc(Cl)cc2)c(O)c1C=Nc1ccc(N2CCOCC2)cc1`?
ALDH1A1 inh: 1%; Lamin A splicing: 3%[46 µM]

Results for CN1CCN(c2ccc([N+](=O)[O-])c(N3CCCCC3)c2)CC1 ?
ALDH1A1 inh: inconclusive; Lamin A splicing: 13%[46 µM]

What do the screens show for `CN1C(=O)C(=Cc2c(OCc3cnc(Cl)s3)ccc3ccccc23)C(=O)N(C)C1=O`?
ALDH1A1 inh: 2.2µM*

How did N[C@H](Cc1ccc(N(CCCl)CCCl)cc1)C(=O)O do in these assays?
12-hLO inh: 3%

How did Cc1ccc(N/N=C/c2c(O)n(-c3ccccc3)c(=O)[nH]c2=O)cc1 do in these assays?
ALDH1A1 inh: 11µM*

What do the screens show for `C[C@H](CCC(=O)O)[C@H]1CC[C@@H]2[C@H]3[C@@H](CC[C@@]21C)[C@]1(C)CC[C@H](O)C[C@@H]1C[C@@H]3O`?
HPGD block: -2%; ALDH1A1 inh: -5%[20.9 µM]; 12-hLO inh: 1%[25.6 µM]; Lamin A splicing: inconclusive

Results for O=C(c1ccc(CNS(=O)(=O)c2ccccc2)cc1)N1CCC2(CC1)OCCO2 ?
HPGD block: inconclusive; ALDH1A1 inh: 8.9µM*; PNC assembly inh: 5; 12-hLO inh: -3%; Lamin A splicing: 19%

What do the screens show for `Nc1ccc([N+](=O)[O-])cc1[N+](=O)[O-]`?
HPGD block: -2%; ALDH1A1 inh: -10%; 12-hLO inh: -1%

How did CC(C)=O do in these assays?
HPGD block: -1%; ALDH1A1 inh: 7%; 12-hLO inh: 0%; Lamin A splicing: inconclusive

How did N#CCCn1cc(C=C2C(=O)NC(=O)NC2=O)c(-c2ccccc2)n1 do in these assays?
ALDH1A1 inh: -10%; Lamin A splicing: 5%[9.22 µM]

Results for O=C(c1ccc2c(c1)ncn2C1CCCCCC1)N1CCC2(CC1)OCCO2 ?
HPGD block: 14µM*; ALDH1A1 inh: -13%; PNC assembly inh: 30; 12-hLO inh: -3%; Lamin A splicing: 15%

What do the screens show for `CC(C)[C@@H](Br)C(=O)NCC(=O)O`?
HPGD block: -3%; ALDH1A1 inh: -1%[13.5 µM]; 12-hLO inh: 3%[11.4 µM]

Results for CC(=NCC1CCCO1)c1c(O)n(-c2ccc(C)cc2)c(=O)[nH]c1=O (stereo unspecified) ?
HPGD block: -1%; ALDH1A1 inh: 2%; PNC assembly inh: -14; 12-hLO inh: -3%; Lamin A splicing: -11%
